# Experimental data as given in PubChem BioAssay (Tox21).
# Where “and” joins values, the source holds several entries; their conditions need not be identical. Equal values may be shown once. Results filed as inconclusive are left out. A call without a number means that no potency is given here. Some structures have more than one record in an assay (separate samples or runs), and their calls can disagree. Calls of active or inactive are those of the source. Calls come from the whole dose curve; as a rule, active = well fitted curve in the direction sought with a large enough effect in the repeat runs; inconclusive = weak or mixed curves; inactive = no such curve, though single readings can be large; an effect the other way counts as inactive or inconclusive.
# Legend:
# [1] = Caspase-3/7 induction in HepG2 cells by small molecules, qHTS cell viability counter screen (AID 1346981); note: series mostly up to about 92 µM; nearly all actives have a fitted effect of over 30% in size
# Procedure, shortened: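 Treatment of HepG2 cells with DMSO-delivered compounds ran 16 hr at 37 C following a 5-hr pre-incubation of 2,000 cells/well. CellTiter-Fluor fluorescence, read after 1 hr, served as the viability measure in a qHTS format.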
# [2] = target: Nuclear receptor subfamily 1 group I member 2 (Homo sapiens) (UniProt O75469); test: Human pregnane X receptor (PXR) small molecule agonists, qHTS assay (AID 1346982); note: nearly all actives have a fitted effect of over 35% in size; note: potency is the fitted concentration of half-maximal effect
# Procedure, shortened: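 Stable HepG2 line reporting PXR-mediated CYP3A4 expression via luciferase. Treatment: 24 hr with compounds in DMSO at 37 C. Detection: ONE-Glo luminescence.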
# [3] = target: Cytochrome P450 2D6 (Homo sapiens) (UniProt P10635); test: Cytochrome P450 Family 2 Subfamily D Member 6 (CYP2D6) small molecule antagonists: luciferase reporter qHTS assay (AID 1671196); note: nearly all actives have a fitted effect of over 50% in size; note: potency is the fitted concentration of half-maximal effect; for activity change, negative = inhibition: series mostly up to about 120 µM
# Procedure, shortened: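 Chemicals tested for interference with CYP2D6 activity; proluciferin substrate, NADPH regeneration, 1 h at room temperature, luminescent detection.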
# [4] = target: Cytochrome P450 2C19 (Homo sapiens) (UniProt P33261); test: Cytochrome P450 Family 2 Subfamily C Member 19 (CYP2C19) small molecule antagonists: luciferase reporter qHTS assay (AID 1671197); note: nearly all actives have a fitted effect of over 65% in size; note: potency is the fitted concentration of half-maximal effect; for activity change, negative = inhibition: series mostly up to about 120 µM
# Procedure, shortened: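 P450-Glo CYP2C19 system: enzyme-substrate mix with compound 10 min at room temperature, then NADPH regeneration solution, 1 h at 37C. Proluciferin-to-luciferin conversion detected by luminescence after 20 min with detection reagent; ketoconazole as positive control.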
# [5] = target: Cytochrome P450 2C9 (Homo sapiens) (UniProt P11712); test: Cytochrome P450 Family 2 Subfamily C Member 9 (CYP2C9) small molecule antagonists: luciferase reporter qHTS assay (AID 1671198); note: nearly all actives have a fitted effect of over 50% in size; note: potency is the fitted concentration of half-maximal effect; for activity change, negative = inhibition: series mostly up to about 120 µM
# Procedure, shortened: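 CYP2C9 activity was measured with a P450-Glo proluciferin substrate. Enzyme–substrate mix was held with compound for 10 min at room temperature, then NADPH regeneration solution was added for 1 h at 37C. Luciferin product was read as luminescence.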
# [6] = target: Cytochrome P450 1A2 (Homo sapiens) (UniProt P05177); test: Cytochrome P450 Family 1 Subfamily A Member 2 (CYP1A2) small molecule antagonists: luciferase reporter qHTS assay (AID 1671199); note: nearly all actives have a fitted effect of over 50% in size; note: potency is the fitted concentration of half-maximal effect; for activity change, negative = inhibition: series mostly up to about 120 µM
# Procedure, shortened: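 Read-out is luminescence from luciferin detection reagent (20 min) proportional to CYP1A2 activity; compounds in DMSO preincubated 10 min with enzyme and proluciferin substrate, then NADPH regeneration solution, 1 h, room temperature.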
# [7] = target: Voltage-gated inwardly rectifying potassium channel KCNH2 (Homo sapiens) (UniProt Q12809); test: Human Ether-a-go-go-Related Gene (hERG) channel small molecule antagonists: fluorescence cell-based qHTS assay (AID 1671200);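 note: hERG-expressing U2OS cells given a thallium stimulus after FluxOR II dye loading; series mostly up to about 77 µM; nearly all actives have a fitted effect of over 50% in size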
# Procedure, shortened: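 Cell line hERG-U2OS; dye FluxOR II, 1 h RT dark; Tl+ stimulus; ex 480/em 540 nm, read each second for 2 min.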
# [8] = target: Cytochrome P450 3A4 (Homo sapiens) (UniProt P08684); test: Cytochrome P450 Family 3 Subfamily A Member 4 (CYP3A4) small molecule antagonists: luciferase reporter qHTS assay (AID 1671201); note: nearly all actives have a fitted effect of over 50% in size; note: potency is the fitted concentration of half-maximal effect; for activity change, negative = inhibition: series mostly up to about 120 µM
# Procedure, shortened: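 Room-temperature assay throughout: 10 min compound–enzyme/substrate preincubation, 1 h reaction after NADPH regeneration solution, 20 min detection. Luciferin formed from proluciferin substrate is quantified by luminescence.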
# [9] = target: Nuclear receptor subfamily 1 group I member 2 (Rattus norvegicus) (UniProt Q9R1A7); test: Rat pregnane X receptor (rPXR) activation by small molecules, qHTS assay (AID 1346983); details: rPXR luciferase reporter cells, One-Glo luminescence, 24 h; max activation: stronger effect = higher value; note: nearly all actives have a fitted effect of over 20% in size; note: potency is the fitted concentration of half-maximal effect
# Procedure, shortened: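 Cell-based rPXR luciferase reporter assay, 2,000 cells per well, rested 5hr at 37 C before compound addition in DMSO, then 24 hr at 37 C. One-Glo reagent was added and luminescence read after 30 min at room temperature.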
# [10] = target: Nuclear receptor subfamily 1 group I member 2 (Homo sapiens) (UniProt O75469); test: CYP3A4 induction through human pregnane X receptor (PXR) by small molecules, qHTS assay (AID 1346984); note: nearly all actives have a fitted effect of over 40% in size
# Procedure, shortened: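 After 24 h at 37C with compound, DPX-2 cells (HepG2, co-transfected PXR response element and CYP3A4 promoter-luciferase) got 3uM final P450-Glo Luciferin-IPA for 3 h; One-Glo luminescence followed.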
# [11] = target: Nuclear receptor subfamily 1 group I member 2 (Homo sapiens) (UniProt O75469); test: Human pregnane X receptor (PXR) activation by small molecules, qHTS assay (AID 1346985); note: nearly all actives have a fitted effect of over 40% in size
# Procedure, shortened: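 DPX-2 cells (HepG2 co-transfected with a PXR response element and a CYP3A4-promoter luciferase construct) were seeded at 2,000 per well, rested 5 hr at 37C, then exposed to DMSO-dissolved compounds for 24 hr. Activation was read as luciferase luminescence.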
# Chain of Voltage-gated inwardly rectifying potassium channel KCNH2 (Homo sapiens) (Q12809 whole entry, looked up): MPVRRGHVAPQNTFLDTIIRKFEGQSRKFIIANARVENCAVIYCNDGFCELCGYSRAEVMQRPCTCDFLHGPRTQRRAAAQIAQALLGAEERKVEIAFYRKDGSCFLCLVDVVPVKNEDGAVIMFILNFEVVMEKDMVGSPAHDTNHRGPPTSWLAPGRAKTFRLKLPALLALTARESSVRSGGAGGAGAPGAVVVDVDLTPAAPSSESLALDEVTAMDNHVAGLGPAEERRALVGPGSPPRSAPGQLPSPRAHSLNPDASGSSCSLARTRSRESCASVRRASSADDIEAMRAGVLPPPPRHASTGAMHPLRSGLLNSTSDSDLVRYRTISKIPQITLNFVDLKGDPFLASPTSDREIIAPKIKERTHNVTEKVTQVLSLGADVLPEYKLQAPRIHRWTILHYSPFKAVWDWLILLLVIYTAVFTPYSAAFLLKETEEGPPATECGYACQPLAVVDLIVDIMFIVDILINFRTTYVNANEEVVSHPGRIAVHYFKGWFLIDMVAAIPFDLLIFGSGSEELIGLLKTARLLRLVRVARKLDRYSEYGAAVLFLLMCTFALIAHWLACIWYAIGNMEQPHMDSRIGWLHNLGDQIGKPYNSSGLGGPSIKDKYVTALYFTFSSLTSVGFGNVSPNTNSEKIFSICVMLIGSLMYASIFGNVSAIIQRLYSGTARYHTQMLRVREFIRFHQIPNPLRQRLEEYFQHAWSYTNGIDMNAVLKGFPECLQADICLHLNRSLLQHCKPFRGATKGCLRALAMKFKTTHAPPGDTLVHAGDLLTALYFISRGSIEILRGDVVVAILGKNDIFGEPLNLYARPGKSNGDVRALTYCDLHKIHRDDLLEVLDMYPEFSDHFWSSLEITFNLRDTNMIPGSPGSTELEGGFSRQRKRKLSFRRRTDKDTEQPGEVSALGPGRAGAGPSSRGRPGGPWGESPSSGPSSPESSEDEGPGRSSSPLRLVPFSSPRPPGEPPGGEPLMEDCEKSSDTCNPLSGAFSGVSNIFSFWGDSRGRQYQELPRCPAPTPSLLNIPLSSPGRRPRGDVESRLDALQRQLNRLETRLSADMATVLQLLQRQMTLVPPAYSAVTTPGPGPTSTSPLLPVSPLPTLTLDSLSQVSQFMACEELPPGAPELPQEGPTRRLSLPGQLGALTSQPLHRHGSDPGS
# Chain of Cytochrome P450 2D6 (Homo sapiens) (P10635 whole entry, looked up): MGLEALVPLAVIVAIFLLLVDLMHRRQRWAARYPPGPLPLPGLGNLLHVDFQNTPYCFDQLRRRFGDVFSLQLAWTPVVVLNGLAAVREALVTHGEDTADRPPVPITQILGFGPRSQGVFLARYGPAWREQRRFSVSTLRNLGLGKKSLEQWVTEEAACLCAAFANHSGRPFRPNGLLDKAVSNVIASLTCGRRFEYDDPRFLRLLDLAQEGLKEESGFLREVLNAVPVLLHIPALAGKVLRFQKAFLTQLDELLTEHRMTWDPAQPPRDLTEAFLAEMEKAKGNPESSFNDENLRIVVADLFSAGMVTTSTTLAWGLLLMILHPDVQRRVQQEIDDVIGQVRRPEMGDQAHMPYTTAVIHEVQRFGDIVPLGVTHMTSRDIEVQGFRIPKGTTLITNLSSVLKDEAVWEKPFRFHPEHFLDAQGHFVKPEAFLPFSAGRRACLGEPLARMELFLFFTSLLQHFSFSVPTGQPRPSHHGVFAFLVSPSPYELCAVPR
# Chain of Nuclear receptor subfamily 1 group I member 2 (Homo sapiens) (O75469 whole entry, looked up): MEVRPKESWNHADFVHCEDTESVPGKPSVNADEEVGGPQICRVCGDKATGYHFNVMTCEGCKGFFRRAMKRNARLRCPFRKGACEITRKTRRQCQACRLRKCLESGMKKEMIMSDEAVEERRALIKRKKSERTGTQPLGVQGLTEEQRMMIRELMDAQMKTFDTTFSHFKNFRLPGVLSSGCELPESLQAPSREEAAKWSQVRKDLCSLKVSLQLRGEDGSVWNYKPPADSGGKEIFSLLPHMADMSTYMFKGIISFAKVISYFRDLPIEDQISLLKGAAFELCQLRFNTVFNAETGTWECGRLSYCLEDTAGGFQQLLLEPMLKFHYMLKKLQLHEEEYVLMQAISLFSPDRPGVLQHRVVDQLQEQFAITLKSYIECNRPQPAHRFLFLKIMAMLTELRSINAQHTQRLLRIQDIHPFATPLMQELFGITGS
# Chain of Nuclear receptor subfamily 1 group I member 2 (Rattus norvegicus) (Q9R1A7 whole entry, looked up): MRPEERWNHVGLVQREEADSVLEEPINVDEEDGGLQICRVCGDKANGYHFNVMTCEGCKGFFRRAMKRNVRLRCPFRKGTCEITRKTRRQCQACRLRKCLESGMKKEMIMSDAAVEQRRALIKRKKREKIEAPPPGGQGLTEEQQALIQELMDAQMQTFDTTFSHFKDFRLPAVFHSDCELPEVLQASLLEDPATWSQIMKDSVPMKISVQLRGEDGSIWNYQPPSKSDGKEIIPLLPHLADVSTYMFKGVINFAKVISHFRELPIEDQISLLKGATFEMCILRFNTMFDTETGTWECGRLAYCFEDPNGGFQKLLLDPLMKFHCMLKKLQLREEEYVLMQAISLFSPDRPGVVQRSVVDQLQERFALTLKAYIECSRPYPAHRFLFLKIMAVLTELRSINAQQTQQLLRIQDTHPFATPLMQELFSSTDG
# Chain of Cytochrome P450 1A2 (Homo sapiens) (P05177 whole entry, looked up): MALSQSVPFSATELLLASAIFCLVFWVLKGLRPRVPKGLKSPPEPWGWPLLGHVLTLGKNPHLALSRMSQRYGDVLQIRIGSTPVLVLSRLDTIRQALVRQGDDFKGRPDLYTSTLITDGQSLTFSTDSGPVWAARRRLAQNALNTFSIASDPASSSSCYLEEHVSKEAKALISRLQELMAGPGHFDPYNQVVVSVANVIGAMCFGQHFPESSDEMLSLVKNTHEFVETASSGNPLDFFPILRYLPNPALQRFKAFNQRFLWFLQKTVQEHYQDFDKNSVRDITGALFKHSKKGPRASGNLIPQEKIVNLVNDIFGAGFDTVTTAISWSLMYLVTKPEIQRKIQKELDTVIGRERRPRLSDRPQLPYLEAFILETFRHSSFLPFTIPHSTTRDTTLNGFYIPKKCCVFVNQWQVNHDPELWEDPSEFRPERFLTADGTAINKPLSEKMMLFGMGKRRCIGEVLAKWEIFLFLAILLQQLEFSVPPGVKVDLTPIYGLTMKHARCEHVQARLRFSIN
# Chain of Cytochrome P450 2C9 (Homo sapiens) (P11712 whole entry, looked up): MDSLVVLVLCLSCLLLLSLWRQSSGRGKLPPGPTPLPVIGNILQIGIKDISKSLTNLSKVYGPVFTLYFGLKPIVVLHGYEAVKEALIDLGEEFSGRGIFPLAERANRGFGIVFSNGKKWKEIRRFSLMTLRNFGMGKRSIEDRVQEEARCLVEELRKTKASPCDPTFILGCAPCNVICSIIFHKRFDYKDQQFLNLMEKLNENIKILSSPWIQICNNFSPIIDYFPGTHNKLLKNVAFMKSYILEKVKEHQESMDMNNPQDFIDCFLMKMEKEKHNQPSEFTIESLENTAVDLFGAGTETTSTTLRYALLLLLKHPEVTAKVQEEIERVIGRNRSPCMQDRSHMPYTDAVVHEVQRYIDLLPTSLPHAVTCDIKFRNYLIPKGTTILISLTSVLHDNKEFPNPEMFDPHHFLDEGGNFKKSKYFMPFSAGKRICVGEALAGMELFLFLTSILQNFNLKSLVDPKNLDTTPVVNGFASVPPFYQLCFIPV
# Chain of Cytochrome P450 3A4 (Homo sapiens) (P08684 whole entry, looked up): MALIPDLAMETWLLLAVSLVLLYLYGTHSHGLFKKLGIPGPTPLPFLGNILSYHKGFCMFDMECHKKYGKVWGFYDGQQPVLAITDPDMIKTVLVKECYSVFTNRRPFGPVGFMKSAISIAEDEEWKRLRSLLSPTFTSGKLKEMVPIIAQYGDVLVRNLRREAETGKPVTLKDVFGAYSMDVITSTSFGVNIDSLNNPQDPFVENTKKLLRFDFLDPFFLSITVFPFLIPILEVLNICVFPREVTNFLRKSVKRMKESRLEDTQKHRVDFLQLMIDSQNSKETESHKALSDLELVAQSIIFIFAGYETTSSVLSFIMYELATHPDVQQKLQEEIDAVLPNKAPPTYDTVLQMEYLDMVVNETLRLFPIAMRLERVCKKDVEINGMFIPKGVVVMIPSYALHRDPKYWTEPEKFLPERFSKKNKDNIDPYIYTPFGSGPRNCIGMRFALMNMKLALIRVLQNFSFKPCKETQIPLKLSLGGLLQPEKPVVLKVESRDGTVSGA
# Chain of Cytochrome P450 2C19 (Homo sapiens) (P33261 whole entry, looked up): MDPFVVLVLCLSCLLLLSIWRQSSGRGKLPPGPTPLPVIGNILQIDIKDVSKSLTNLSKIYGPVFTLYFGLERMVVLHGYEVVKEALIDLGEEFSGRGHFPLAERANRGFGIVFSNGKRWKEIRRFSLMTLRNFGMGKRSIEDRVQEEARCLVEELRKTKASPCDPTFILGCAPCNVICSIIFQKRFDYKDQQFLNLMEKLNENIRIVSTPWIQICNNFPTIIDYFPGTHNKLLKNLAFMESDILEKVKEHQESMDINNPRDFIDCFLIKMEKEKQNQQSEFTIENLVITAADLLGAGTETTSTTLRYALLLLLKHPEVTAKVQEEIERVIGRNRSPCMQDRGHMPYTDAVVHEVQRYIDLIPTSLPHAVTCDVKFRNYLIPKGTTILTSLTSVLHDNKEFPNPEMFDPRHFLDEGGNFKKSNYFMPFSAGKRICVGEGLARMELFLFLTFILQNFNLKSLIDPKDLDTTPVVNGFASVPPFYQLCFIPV
Compound,Potency [1],Potency [2],Potency [3],Potency [4],Potency [5],Potency [6],outcome [7],Potency [8],max activation [9],outcome [10],Potency [11],"activity change, negative = cytotoxicity [1]",activation [2],"activity change, negative = inhibition [7]","activity change, negative = inhibition [5]",Potency [9]
CCCCCCCC(=O)OC,inactive,inactive,inactive,inactive,inactive,inactive,inactive,inactive,,,,,,,,
C=CCOC(=O)c1ccccc1C(=O)OCC=C,inactive,inactive,inactive,1.56 µM (active) and 1.26 µM (active),3.93 µM (active) and 5.64 µM (active),2.48 µM (active) and 3.56 µM (active),inactive,3.12 µM (active) and 6.33 µM (active),,,,,,,,
Cc1cnc(C(=O)NCCc2ccc(S(=O)(=O)NC(=O)NC3CCCCC3)cc2)cn1,inactive,inactive,,,,,,,,,,,,,,
C#CCN(C)Cc1ccccc1,inactive,inactive,,,inactive,,inactive,inactive,-0.422% (inactive),inactive,inactive,,,,,
CCc1cccc(C)c1N,inactive,59.2 µM (active) and inactive,inactive,68.8 µM (active) and 71 µM (active),inactive,39.9 µM (active),inactive,inactive,,,,,,,,
CCCCCCCCCCCCCCCO,inactive,inactive,inactive,35.9 µM (active) and 39.9 µM (active),40.3 µM (active),71.6 µM (active),inactive,inactive,,,,,,,,
CN(C)CCCN,inactive,inactive,inactive,inactive,inactive,inactive,inactive,inactive,,,,,,,,
CCN(CC)CCCC(C)Nc1ccnc2cc(Cl)ccc12 (configuration not stated),,,,,,,,,-1.5% (inactive),,inactive,-14.1% [at 8.39 µM] (inactive) and -16.1% [at 19 µM] (inactive),3.19% [at 8.39 µM] (inactive) and -3.77% [at 19 µM] (inactive),0.661% [at 6.97 µM] (inactive) and 1.69% [at 15.8 µM] (inactive),,
O=C(O)[C@H](O)[C@@H](O)[C@H](O)[C@H](O)CO,inactive,inactive,inactive,89.2 µM (active),,,inactive,inactive,-0.835% (inactive) and -2.16% (inactive),inactive,inactive,,,,3.47% [at 4.07 µM] (inactive),
CC(=O)Nc1ccccc1,inactive,inactive,inactive,71.3 µM (active) and inactive,inactive,inactive,inactive,inactive,-1.12% (inactive),inactive,inactive,,,,,
CCCCC(CC)COC(=O)CS (configuration not stated),inactive,inactive,28.6 µM (active),25.5 µM (active) and inactive,64.1 µM (active) and 71 µM (active),64.1 µM (active) and inactive,inactive,40.4 µM (active),,,,,,,,
O=c1[nH]c(=O)n([C@H]2CCCO2)cc1F,inactive,inactive,inactive,inactive,inactive,,inactive,inactive,-0.0643% (inactive),inactive,inactive,,,,,
CC(C)c1ccc(S(=O)(=O)O)cc1,inactive,inactive,inactive,inactive,inactive,inactive,inactive,inactive,,,,,,,,
OCCOCCOCCO,inactive,63.4 µM (active) and inactive,inactive,inactive,inactive,inactive,inactive,inactive,-2.18% (inactive),inactive,inactive,,,,,
CC(=O)OCC(=O)[C@@]12N=C(C)O[C@@H]1C[C@H]1[C@@H]3CCC4=CC(=O)C=C[C@]4(C)[C@H]3[C@@H](O)C[C@@]12C,inactive,17.2 µM (active),inactive,inactive,inactive,inactive and 17.4 µM (active),inactive,inactive,,inactive,inactive,,,,,15.8 µM (active)
CSCCC=O,inactive,inactive,inactive,75.8 µM (active) and 7.1 µM (active),35.6 µM (active),19 µM (active) and 4.48 µM (active),inactive,inactive,,,,,,,,
CC(=O)Nc1cccc(O)c1,inactive,inactive,inactive,,inactive,inactive,inactive,inactive,-2.31% (inactive),inactive,inactive,,,,,
